High-throughput results from PubChem BioAssay.
Only some compounds are listed: those with a hit (about 2.8% of all), similar ones and a draw of the others.
D3 antag: blocks the human D3 dopamine receptor; 2.5% of 360,000 active; P35462; max response, negative = inhibition, %; D3R cells, DiscoveRx beta-arrestin luminescence, antagonist mode; active compounds read low; AID 652054; in the data active means max response below about -50%; inconclusive means no clear call, values can overlap the other calls; further: on the % scale 0 is the no-effect control and ±100 the full control effect
Target sequence (P35462 whole entry, looked up): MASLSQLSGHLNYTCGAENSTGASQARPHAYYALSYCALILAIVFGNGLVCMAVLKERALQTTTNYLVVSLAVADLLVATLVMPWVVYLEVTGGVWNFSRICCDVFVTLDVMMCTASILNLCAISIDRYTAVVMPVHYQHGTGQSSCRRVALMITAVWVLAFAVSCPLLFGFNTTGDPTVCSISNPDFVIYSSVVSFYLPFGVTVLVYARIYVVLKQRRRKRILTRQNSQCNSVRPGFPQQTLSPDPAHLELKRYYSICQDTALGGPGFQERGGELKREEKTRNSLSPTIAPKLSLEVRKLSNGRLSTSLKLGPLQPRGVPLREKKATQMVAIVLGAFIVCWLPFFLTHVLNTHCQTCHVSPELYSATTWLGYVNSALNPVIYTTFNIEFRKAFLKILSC
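Cells expressing the human receptor were seeded at 1500 cells/well, incubated overnight at 37 degrees C in 5% CO2, then exposed to library compounds with dopamine controls for 90 minutes at 37 degrees C before luminescent detection.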
DRD3 agonist: agonists of human D3 dopamine receptor; 0.58% of 410,000 active; AID 652048; D3R DiscoveRx beta-arrestin cells, luminescence, 90 min; max activation, %; in the data active means max activation above about 30%; further: 0% is about no effect
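Agonist mode: compounds and dopamine controls were applied to plated cells for 90 min at 37 degrees C after an overnight attachment at 1500 cells/well. Luminescent read-out followed 30 - 60 minutes at room temperature with DiscoveRx detection reagent.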
Giardia killer: Giardia lamblia killing; Giardia lamblia trophozoite viability; activity change, % at 7.66 µM, hits read low; 0.15% of 340,000 active; AID 540267; in the data active means activity change below about -80%; inconclusive means between about -30% and that limit;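 further: parasites exposed to compound for two days anaerobically before the ATP read; on the % scale 0 is the no-effect control and ±100 the full control effect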
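Giardia trophozoites, 100 cells per well, were exposed to compounds for 48 hrs at 37 deg C under anaerobic conditions; viability was then read as ATP content by bioluminescence after 15-30 min at room temperature.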
B2AR arrestin: recruits beta-arrestin to the human beta2-adrenergic receptor; P07550; beta-arrestin recruitment to beta2AR, cell-based reporter; Potency, µM (doses to about 46.1 µM), without a hit: top-dose activation, usual class: activators; 0.02% of 330,000 active; AID 492947; active means well fitted activation curve with a large enough effect; inconclusive means small, poorly fitted or top-dose-only effect;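 further: potency means the concentration at half of the fitted maximal effect; 0% = DMSO controls and full agonism = EC100 isoproterenol or metaproterenol; nearly all actives have a fitted effect of over 65% in size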
* hit, by the source's call.

What do the screens show for `Cc1cc(C)cc(OCC(=O)Nc2ccc(N3CCN(C(=O)c4ccco4)CC3)cc2)c1`?
D3 antag: 27.9; DRD3 agonist: 37.0*; Giardia killer: -3.2; B2AR arrestin: -0.4%

How did COCC(=O)N(C)CC1CCCN(CCc2ccccc2OC)C1 (stereo not drawn) do in these assays?
D3 antag: -64.1*; DRD3 agonist: -11.9; Giardia killer: 9.1; B2AR arrestin: -0.7%

How did CCc1ccc(Nc2n[n+](-c3ccccc3)c(-c3cccc(C)c3)s2)cc1 do in these assays?
D3 antag: -51.8*; DRD3 agonist: -6.2; Giardia killer: -26.6; B2AR arrestin: -1.7%

How did CCCc1cc(C(=O)Cc2ccc(C(=O)OCC)o2)c(O)cc1O do in these assays?
D3 antag: 6.5; DRD3 agonist: 0.5; Giardia killer: -1.9; B2AR arrestin: 4.7%

What do the screens show for `Cn1c(=O)[nH]c(=O)c2c1nc([N+](=O)[O-])n2Cc1ccccc1`?
D3 antag: -81.7*; DRD3 agonist: -27.2; Giardia killer: 2.0; B2AR arrestin: -0.1%

How did CCOC(=O)C(c1ccccc1)N1CCN(c2ccc(OC)cc2)CC1 (stereo not drawn) do in these assays?
D3 antag: 33.2; DRD3 agonist: 2.9; Giardia killer: -5.2; B2AR arrestin: -0.1%

What do the screens show for `Cn1c(C(=O)NCCCN2CCN(c3ccccc3F)CC2)cc2c(=O)n(C)c3ccccc3c21`?
D3 antag: -73.1*; DRD3 agonist: -0.9; Giardia killer: 8.5; B2AR arrestin: 0.0%

What do the screens show for `COc1cccc(C(=O)N(Cc2ccccc2)Cc2cc3cc4c(cc3[nH]c2=O)OCCO4)c1`?
D3 antag: 32.3; DRD3 agonist: 33.4*; Giardia killer: 8.6; B2AR arrestin: 0.1%

How did COCCCNC(=O)c1cc2c(-c3ccc(Cl)cc3)nn(C)c2s1 do in these assays?
D3 antag: 36.3; DRD3 agonist: 3.6; Giardia killer: 4.5; B2AR arrestin: 0.3%

Results for COc1ccc(NC(=O)CN2CCC(C)CC2)cc1 ?
D3 antag: -69.1*; DRD3 agonist: -19.7; Giardia killer: 6.6; B2AR arrestin: -0.4%

What do the screens show for `Cc1ccc(CNC(=O)C2CCN(S(=O)(=O)N3CCCC3)CC2)cc1`?
D3 antag: 1.3; DRD3 agonist: 7.8; Giardia killer: 6.4; B2AR arrestin: 0.3%

How did COc1ccccc1CNC(=O)CCc1c(C)c2cc3c(C)c(C)oc3cc2oc1=O do in these assays?
DRD3 agonist: -39.7

Results for Cc1ccc2nc(N(Cc3cccnc3)C(=O)C3CCCCC3)sc2c1 ?
DRD3 agonist: -0.3

Results for COc1ccc(CN2CCN(Cc3ccccc3C(F)(F)F)CC2)c(OC)c1 ?
D3 antag: inconclusive; DRD3 agonist: -36.1; Giardia killer: -15.8; B2AR arrestin: 0.1%

How did O=[N+]([O-])c1ccccc1OCCNCc1ccccc1 do in these assays?
D3 antag: -85.8*; DRD3 agonist: 24.5; Giardia killer: 2.1; B2AR arrestin: 0.4%

What do the screens show for `CC(CCN1CCN(c2ccc(F)cc2)CC1)c1ccccc1` (stereo not drawn)?
D3 antag: -76.4*; DRD3 agonist: -33.7; Giardia killer: 0.1; B2AR arrestin: 2.3%

How did O=C(NCC1CCCO1)c1ccccc1OCc1ccc(F)cc1 (stereo not drawn) do in these assays?
D3 antag: -65.9*; DRD3 agonist: -5.2; Giardia killer: -7.4; B2AR arrestin: 0.1%

How did Oc1ccc(COC2CCN(Cc3ccccc3)C2)c2cccnc12 (stereo not drawn) do in these assays?
B2AR arrestin: 13.8%

What do the screens show for `Cc1nc2c(OCCOc3ccccc3)cccn2c1N(C)C(=O)CCC1CCCC1`?
D3 antag: 8.2; DRD3 agonist: -0.5

How did CC(=O)N(c1cccc(Br)c1)C1C=CS(=O)(=O)C1 (stereo not drawn) do in these assays?
D3 antag: -66.9*; DRD3 agonist: -14.8; Giardia killer: -0.4; B2AR arrestin: -0.6%

What do the screens show for `O=S(=O)(Nc1cccc(S(=O)(=O)N2CCCC2)c1)c1ccc(F)cc1`?
D3 antag: 15.9; DRD3 agonist: 1.4; Giardia killer: -4.9; B2AR arrestin: -1.5%

What do the screens show for `CC(C)C(=O)N1CCN(c2nc(-c3ccc(Cl)cc3)cs2)CC1`?
D3 antag: 26.5; DRD3 agonist: 3.8; Giardia killer: -14.8; B2AR arrestin: 0.1%

What do the screens show for `CCCN1CNc2c(c(=O)[nH]c(=S)n2CCc2ccc(C)cc2C)C1`?
Giardia killer: -2.5

What do the screens show for `CCN1CCN(C(=O)c2ccccc2N(Cc2ccccc2)S(=O)(=O)c2ccc(C)cc2)CC1`?
D3 antag: -52.4*; DRD3 agonist: -2.5; Giardia killer: 17.4; B2AR arrestin: -0.1%

How did CCOC(=O)c1cc(-c2ccccc2)n(CCC(=O)NCCc2ccc(C)cc2)c1C do in these assays?
DRD3 agonist: -13.2

Results for O=C(CCN1CCCCCC1)Nc1cccc(F)c1 ?
D3 antag: inconclusive; DRD3 agonist: -11.9; Giardia killer: 0.7; B2AR arrestin: 0.0%

What do the screens show for `CCc1nc2c(OCc3ccc(OC)cc3)cccn2c1N(C)C(=O)c1ccc(OC)cc1`?
D3 antag: -17.9; DRD3 agonist: -5.5

How did CC(CNC(=O)c1cc2cc(S(=O)(=O)N3CCCCC3)ccc2n1C)c1ccccc1 (stereo not drawn) do in these assays?
DRD3 agonist: -4.9

How did COc1cccc(/C=N/NC(=S)Nc2cccc(S(=O)(=O)N(C)C)c2)c1 do in these assays?
D3 antag: 2.9; DRD3 agonist: 1.2; Giardia killer: 6.5; B2AR arrestin: 17.8µM*

How did CCOc1ccc(/C=N/N(C)c2ccccc2)cc1OC do in these assays?
D3 antag: -53.5*; DRD3 agonist: 0.8; Giardia killer: 12.9; B2AR arrestin: -1.1%

How did CC(=O)NCCCc1ccc(C(=O)COC(=O)CNC(=O)c2ccc3ccccc3c2)cc1 do in these assays?
Giardia killer: -23.8

Results for Cc1cc(C)c2nc(N3C(=O)C(O)=C(C(=O)c4ccco4)C3c3ccco3)sc2c1 (stereo not drawn) ?
D3 antag: 74.7; DRD3 agonist: 31.4*; Giardia killer: -2.8; B2AR arrestin: -0.7%

Results for COc1ccc(OC)c(CN2CCN(CCCc3ccccc3)C(CCO)C2)c1 (stereo not drawn) ?
D3 antag: -87.0*; DRD3 agonist: -25.9; Giardia killer: -4.0; B2AR arrestin: -0.2%

How did Cc1ccc(NC(=S)NNC(=O)c2nn(C)cc2Cl)cc1 do in these assays?
D3 antag: -53.7*; DRD3 agonist: -2.1; Giardia killer: 11.7; B2AR arrestin: 0.2%

What do the screens show for `O=C(CCC1CCCN(Cc2cccc3c2OCO3)C1)NCc1ccc(F)c(F)c1` (stereo not drawn)?
D3 antag: -13.4; DRD3 agonist: -12.0; Giardia killer: 2.1; B2AR arrestin: 0.2%

Results for CC(=O)N(C1CC(C)C(C#N)(C#N)C1(C#N)C#N)N(C)C (stereo not drawn) ?
D3 antag: -70.7*; DRD3 agonist: -17.9; Giardia killer: 1.4; B2AR arrestin: -0.2%

How did Cc1nc2ccccc2c(=O)n1/N=C/c1ccc([N+](=O)[O-])o1 do in these assays?
B2AR arrestin: 6.5%

What do the screens show for `COc1ccc(-c2oc(=O)c3cc(OC)c(OC)cc3c2-c2ccc3c(c2)OCO3)cc1`?
D3 antag: 12.9; DRD3 agonist: 11.4; Giardia killer: -17.3; B2AR arrestin: -0.1%

How did O=C(NCCCN1CCC(Cc2ccccc2)CC1)c1ccc(CS(=O)c2ccccc2Cl)o1 (stereo not drawn) do in these assays?
D3 antag: -108.3*; DRD3 agonist: -4.6
